# High-throughput results deposited in PubChem by National Center for Advancing Translational Sciences (NCATS).
# Shown are actives, neighbours in structure and some others; about 19% of the full set was active somewhere.
# KB-V1 cytotox – kills drug-selected multidrug resistant KB-V1 cells; KB-V1 MDR cells viability, CellTiter-Glo, 72 h; Potency, µM (top dose mostly 46.1 µM), most hits filed as cytotoxic; 3.4% of 400,000 active; note: nearly all actives have a fitted effect of over 60% in size
#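 KB-V1 MDR subline cells in DMEM (phenol-red free, 10% FBS) exposed to compounds in qHTS concentration series for 72 h at 37 degrees C. Viability read by CellTiter-Glo luminescence; concentration-effect curves fitted after normalization and correction.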
# DT40 TDP1 no CPT – qHTS for Inhibitors of human tyrosyl-DNA phosphodiesterase 1 (TDP1): qHTS in cells in absence of CPT. DT40 Tdp1-/- hTDP1 cells, no CPT, ATP luminescence, 48 h. Potency, µM (top dose mostly 46.2 µM), without a hit: at the top dose activity change, negative = growth inhibition, actives largely listed as inhibitors. 15% of 420,000 active; note: nearly all actives have a fitted effect of over 55% in size
#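 Cells were dispensed at 400 per well, compounds added by pin tool, plates incubated ≥48 hr at 37 °C, then CellTiter-Glo added for 30 min at room temperature before luminescence reading. Line: DT40 Tdp1-/- complemented with hTDP1; camptothecin omitted.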
# HT1080NT lethal – kills 2HG-producing HT-1080-NT fibrosarcoma cells. HT-1080-NT fibrosarcoma viability, CellTiter-Glo ATP luminescence, 48 h. Potency, µM (highest dose often 46.1 µM), without a hit: at the top dose activity, negative = less viability, actives largely listed as cytotoxic. 1.6% of 360,000 active. AID 686970;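 note: NT is the 2HG producing partner of a matched IDH1 knockdown line; 0% = DMSO-treated cells and -100% = media-only wells without cells; nearly all actives have a fitted effect of over 55% in size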
#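 HT-1080-NT; 750 cells/well; 5% FBS RPMI; 48 h compound, 37 degrees C; CellTiter-Glo luminescence; curve fitting and curve-class assignment.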
# DT40 TDP1 CPT – growth inhibition of DT40 Tdp1-/-;hTDP1 cells with camptothecin (screen for TDP1 inhibitors); chicken DT40 Tdp1-/-;hTDP1 cells + 20 nM CPT, ATP luminescence, 48 h; Potency, µM (highest dose often 46.2 µM), for the others: at the highest dose activity change, negative = growth inhibition, most hits filed as inhibitors; 12% of 420,000 active; note: nearly all actives have a fitted effect of over 55% in size
#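 Chicken DT40 Tdp1-/- cells stably complemented with human TDP1 were seeded at 400 cells/well in medium containing 20 nM camptothecin, exposed to pin-transferred compounds, and grown at 37 °C for at least 48 hr. Viability was read as ATP luminescence.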
# HT1080 IDH1KD tx – toxicity to HT-1080 IDH1 knockdown cells (counter line). HT-1080 IDH1 knockdown viability, ATP luminescence, 48 h. Potency, µM (titrated, usually from 46.1 µM), for the others: top-dose activity, negative = toxicity, most hits filed as cytotoxic. 2% of 360,000 active. AID 686971;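 note: 0% = DMSO wells and -100% = cell-free medium wells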
#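 In this qHTS, HT-1080 cells depleted of IDH1 are exposed for 48 h at 37 °C to compound titrations. Toxicity is scored from CellTiter-Glo luminescence, with DMSO as full viability and medium alone as none.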
# KB-3-1 tox – kills parental KB-3-1 adenocarcinoma cells; KB-3-1 viability, CellTiter-Glo ATP luminescence, 72 h; Potency, µM (doses to about 46.1 µM), most hits filed as cytotoxic; 1.4% of 400,000 active; AID 1347075; note: nearly all actives have a fitted effect of over 60% in size
#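 Cells are dispensed, compounds pinned in, plates held at 37 °C for 72 h, then CellTiter-Glo is added and luminescence read after 10 minutes. Cell line: parental KB-3-1 in phenol-red-free DMEM, 10% FBS.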
# * hit, by the source's call; i = inactive; u = inconclusive; x = no result shown; [ ] = remark or other dose. Calls come from the whole dose curve; as a rule, active = well fitted curve in the direction sought with a large enough effect; inconclusive = small, poorly fitted or top-dose-only effect, or another doubt; inactive = no such curve, though single readings can be large; an effect the other way counts as inactive or inconclusive. Unless noted, % is set by controls: 0 for no effect and ±100 for the full control effect; potency is the fitted concentration of half-maximal effect.
SMILES,KB-V1 cytotox,DT40 TDP1 no CPT,HT1080NT lethal,DT40 TDP1 CPT,HT1080 IDH1KD tx,KB-3-1 tox
O=S(=O)(c1ccc2nc(-c3ccccc3)[nH]c2c1)N1CCN(c2ccc(Cl)cc2)CC1,u,u,-25%,u,u,i
CCO[C@@H]1OC(C(=O)N2CCN(Cc3ccc4c(c3)OCO4)CC2)=C[C@H](c2csc3ccccc23)[C@H]1CCCO,i,23µM*,-10%,-89%,u,i
CC(=O)Nc1ccc(SCC(=O)NC(=O)c2ccc(S(=O)(=O)N(C)C)cc2)cc1,i,-15%,10%,6%,12%,i
Cc1ccc(CNC(=O)c2ccc(-n3cnc4cccnc43)cc2)cc1,u,x,x,x,x,i
COc1ccccc1-c1cc(Nc2ccc(F)cc2)ncn1,x,23µM*,x,u,x,x
CCOc1cc2nc(-c3ccc(OC)c(OC)c3)nc(N3CCOCC3)c2cc1OC,u,u,u,21µM*,u,u
COCCNC(=S)N(CCc1c(C)[nH]c2ccc(C)cc12)Cc1cc(OC)c(OC)c(OC)c1,i,u,-12%,18µM*,0%,i
O=C(O)/C=C/C(=O)N1CCN(C(=O)/C=C/C(=O)O)CC1,u,-9%,23%,0%,19%,i
O=C(OCc1cn([C@H]2CN(Cc3cccs3)[C@@H](c3ccccc3)C[C@@H]2O)nn1)c1ccccc1,i,21µM*,-1%,18µM*,-11%,i
CCO[C@@H]1OC(C(=O)N2CCN(Cc3ccccc3)CC2)=C[C@H](c2ccc(C(F)(F)F)cc2)[C@H]1CCCO,u,u,-29%,u,0%,u
O=C(Nc1nnc(-c2ccc(Cl)cc2)o1)C1=COCCO1,8.2µM*,-25%,0%,-3%,-1%,i
Cc1ccc(CN2C3=NCCCN3c3ccccc32)cc1,i,u,-10%,15µM*,-30%,u
Cc1nn(C)cc1/C=C/C(=O)c1cccs1,u,-17%,7%,32%,3%,i
CC(=NNC(=O)c1cccc(S(=O)(=O)N2CCOCC2)c1)c1ccc(Cl)cc1,u,-27%,-15%,u,-4%,i
COc1ccc(-c2nc(-c3cccs3)c(-c3cccs3)[nH]2)cc1O,u,13µM*,-23%,16µM*,u,i
CC(C)CC(=O)Nc1ccc(-c2cn3ccsc3n2)cc1,u,u,u,u,u,i
COc1ccc(S(=O)(=O)N(CC(=O)NCc2ccc(C)cc2)c2ccc(Cl)cc2)cc1,i,-21%,x,-12%,x,i
C=CCNC(=O)/C(=C/c1ccccc1OCC)NC(=O)c1ccccc1,12µM*,-2%,4%,5%,9%,i
Fc1ccc(NC(=S)NCc2ccc3c(c2)OCO3)cc1,i,u,1%,u,4%,i
O=C(Nc1ccc(S(=O)(=O)N2CCCCC2)cc1)c1ccc(=O)[nH]c1,u,u,-6%,u,-6%,u
O=S(=O)(Cc1ccccc1)N(O)c1ccccc1,i,23µM*,-19%,21µM*,2%,i
O=C(Nc1ccc(F)cc1)c1ccccc1Oc1ccc(C(F)(F)F)cc1[N+](=O)[O-],16µM*,u,u,u,u,i
CCOc1ccc(NC(=O)CSc2nnc(-c3ccc(OCC)cc3)o2)cc1,u,4%,x,-17%,x,i
COc1cc(OC)c(NC(=O)Nc2sc3nc4n(c(=O)c3c2C)CCC(C)CC4)cc1Cl (configuration not stated),i,5.8µM*,x,5.2µM*,x,i
COc1cc(Cl)ccc1OC1(C)CCN(Cc2c(F)cccc2F)C1 (configuration not stated),i,u,-16%,u,2%,i
